HT1080 IDH1KD tx = qHTS for induction of synthetic lethality in tumor cells producing 2HG: qHTS for the HT-1080-IDH1KD cell line; HT-1080 IDH1 knockdown viability, ATP luminescence, 48 h; Potency, µM (top dose mostly 46.1 µM), inactives show at the top dose activity, negative = toxicity, most hits filed as cytotoxic; actives 2% (n = 360,000);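 note: potency is the fitted concentration of half-maximal effect; 0% = DMSO wells and -100% = cell-free medium wells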
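% activity derives from luminescence (CellTiter-Glo), normalised to DMSO and no-cell wells. HT-1080-IDH1KD cells, 750/well, had 48 h compound exposure at 37 °C.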
TDP1 cell CPT = qHTS for Inhibitors of human tyrosyl-DNA phosphodiesterase 1 (TDP1): qHTS in cells in presence of CPT; chicken DT40 Tdp1-/-;hTDP1 cells + 20 nM CPT, ATP luminescence, 48 h; actives 12% (n = 420,000); Potency, µM (highest dose often 46.2 µM), without a hit: at the top dose activity change, negative = growth inhibition, usual class: inhibitors; AID 686979, 2013; note: potency is the fitted concentration of half-maximal effect; nearly all actives have a fitted effect of over 55% in size
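Chicken DT40 Tdp1-/- cells complemented with human TDP1, 400 cells/well, exposed to compounds plus 20 nM camptothecin for at least 48 h at 37 C; viability read as ATP content by CellTiter-Glo luminescence.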
uPA surface inh = qHTS for Inhibitors of Cell Surface uPA Generation; cell surface uPA generation assay, qHTS; Potency, µM (titrated, usually from 38.3 µM), inactives show at the top dose activity change, negative = inhibition, usual class: inhibitors; actives 0.31% (n = 330,000); active = well fitted inhibition curve with a large enough effect; inconclusive = small, poorly fitted or top-dose-only effect; inactive = no such curve, though single readings can be large or run the other way; tested in mouse RAW 264.7 cells; note: potency is the fitted concentration of half-maximal effect; nearly all actives have a fitted effect of over 55% in size
HT1080NT lethal = qHTS for induction of synthetic lethality in tumor cells producing 2HG: qHTS for the HT-1080-NT fibrosarcoma cell line. HT-1080-NT fibrosarcoma viability, CellTiter-Glo ATP luminescence, 48 h. Potency, µM (top dose mostly 46.1 µM), inactives show top-dose activity, negative = less viability, usual class: cytotoxic. actives 1.6% (n = 360,000). AID 686970, 2013;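 note: NT is the 2HG producing partner of a matched IDH1 knockdown line; potency is the fitted concentration of half-maximal effect; 0% = DMSO-treated cells and -100% = media-only wells without cells; nearly all actives have a fitted effect of over 55% in size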
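HT-1080-NT fibrosarcoma cells (2HG-overproducing), 750 cells/well in RPMI with 5% FBS, dosed after 2 h and incubated 48 h at 37C. CellTiter-Glo luminescence normalized to DMSO and no-cell wells; concentration-response curves fitted and classed.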
IL1B secr inh = qHTS for Inhibitors of Inflammasome Signaling: IL-1-beta AlphaLISA Primary Screen. THP-1 LPS/ATP IL-1B secretion, AlphaLISA, 16 h; active compounds read low. activity change, % at 57.5 µM. actives 4.7% (n = 360,000); in the data active = activity change below about -50%; inconclusive = mostly about -30% to -49%
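THP-1 cells pretreated 1 hr with compounds (up to 57.5 uM final), then stimulated with LPS (250 ng/mL final) plus ATP (1.25 mM final); secreted IL-1B measured by AlphaLISA after 16 hr, decreased signal indicating inhibition.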
DT40 TDP1 no CPT = qHTS for Inhibitors of human tyrosyl-DNA phosphodiesterase 1 (TDP1): qHTS in cells in absence of CPT | actives 15% (n = 420,000) | AID 686978, 2013 | Potency, µM (doses to about 46.2 µM), inactives show at the top dose activity change, negative = growth inhibition, hits mostly inhibitors | DT40 Tdp1-/- hTDP1 cells, no CPT, ATP luminescence, 48 h; note: potency is the fitted concentration of half-maximal effect; nearly all actives have a fitted effect of over 55% in size
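A cellular qHTS used chicken DT40 cells lacking endogenous Tdp1 but carrying stably transfected human TDP1. Compounds were applied without camptothecin, and cell growth kinetics were judged by ATP-dependent luminescence after ≥48 hr.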
Starred values were filed as active, the others as inactive; ? = inconclusive; nt = no result given; [ ] = remark or other dose. A selection: hits, their analogues and other compounds. The true share with any hit is near 19%. Unless noted, calls come from the whole dose curve; as a rule, active = well fitted curve in the direction sought with a large enough effect; inconclusive = small, poorly fitted or top-dose-only effect, or another doubt; inactive = no such curve, though single readings can be large; an effect the other way counts as inactive or inconclusive. Unless noted, % is set by controls: 0 for no effect and ±100 for the full control effect.

SMILES	HT1080 IDH1KD tx	TDP1 cell CPT	uPA surface inh	HT1080NT lethal	IL1B secr inh	DT40 TDP1 no CPT
O=C1C2C3c4ccccc4C(c4ccccc43)C2C(=O)N1Cc1cccnc1 (stereo not drawn)	0%	?	3%	-3%	-2	18µM*
CC12CC(O)C3C(CCC4=CC(=O)CCC43C)C1CCC2=CCO (stereo not drawn)	0%	?	3%	-3%	6	?
CC(C)CN(C(=O)CSc1nnc(-c2ccco2)o1)c1c(N)n(Cc2ccccc2)c(=O)[nH]c1=O	0%	-2%	-7%	-2%	-15	0%
COc1cccc(CNC(=O)c2ccc(CS(=O)(=O)Cc3ccc(C)cc3)o2)c1	0%	1%	-1%	1%	39	6%
COc1cc(CN2CCCC(n3cc(C(=O)N4CCCCC4)nn3)C2)cc(OC)c1OC (stereo not drawn)	nt	-10%[9.04 µM]	nt	nt	nt	-2%
COc1ccc(CN2CCN(C(=O)c3ccc(S(=O)(=O)NCc4ccco4)cc3)CC2)cc1F	-19%	9.2µM*	?	-8%	-13	?
CC(C)(C)NC(=O)C(c1ccc(-c2ccccc2)cc1)n1c(=O)c(-c2cc3ccccc3[nH]2)nc2ccccc21 (stereo not drawn)	-16%	?	nt	2%	91	15µM*
Cc1ccc(CSCCNC(=O)c2ccc(N(C)S(=O)(=O)c3ccccc3)cc2)cc1	-19%	?	-9%	-9%	-5	15µM*
O=C(COC(=O)CCC(=O)c1cccs1)Nc1cc(S(=O)(=O)N2CCOCC2)ccc1Cl	9%	1%	-2%	16%	-2	11%
COCCn1c(C)cc(C(=O)CSc2nc(C)cc(C)c2C#N)c1C	-13%	21µM*	-7%	-13%	-52*	18µM*
Cc1cc(C)c(C(=O)Nc2ccc(Br)c(C(F)(F)F)c2)c(C)c1	-28%	16µM*	0%	-4%	0	12µM*
CCC(C)NC(=O)C1CCC(CNS(=O)(=O)c2ccc(Cl)cc2)CC1 (stereo not drawn)	nt	-27%	nt	nt	nt	-4%
COCCCN=C(c1ccco1)n1c(=S)nc(-c2ccco2)n(CCCOC)c1=S	7.9µM*	26µM*	-15%	5.6µM*	7	?
COc1ccc(F)cc1S(=O)(=O)Nc1ccc(C)cc1	-25%	-3%	-8%	-10%	9	23µM*
O=C(Nc1ccc2nc3n(c(=O)c2c1)CCCCC3)c1cc([N+](=O)[O-])ccc1F	?	6.5µM*	-21%	?	-93*	2.6µM*
O=C(/C=C/c1ccco1)Nc1cccc2cccnc12	-14%	0%	7%	-8%	36	-14%
Nc1nc(N)c2snnc2n1	nt	2%	nt	nt	nt	?
O=C(Nc1cc(Cl)ccc1C(=O)O)c1ccc(CN2C(=O)c3ccccc3C2=O)cc1	-5%	19%	1%	?	27	-3%
COc1cccc(NC(=O)CN2C(=O)c3cccnc3Oc3ccc(Cl)cc32)c1	-14%	?	-3%	-14%	23	?
Cc1cccc(C)c1NC(=O)c1oc2ccc3c(c2c1C)C(=O)CC(C)(C)O3	nt	16µM*	nt	nt	nt	?
Cc1ccc(S(=O)(=O)N(C)C)cc1NC(=S)N1CCc2ccccc21	-6%	-26%	0%	-1%	36	-23%
CC(=O)COC(=O)C1=NN(c2ccccc2)C(=O)CC1	14%	-1%	1%	8%	5	-2%
CC1(C(=O)Nc2ccc3[nH]ncc3c2)CCN1C(=O)Cc1ccc(-c2ccccc2)cc1 (stereo not drawn)	-22%	16µM*	nt	?	?	13µM*
CCc1ccc(S(=O)(=O)Nc2ccncc2)cc1	-2%	-5%	-1%	18%	0	0%
O=C(Nc1ccccc1)Nc1cc(Cl)cc(Cl)c1	15µM*	6.5µM*	-9%	16µM*	-82*	12µM*
SMILES	HT1080 IDH1KD tx	TDP1 cell CPT	uPA surface inh	HT1080NT lethal	IL1B secr inh	DT40 TDP1 no CPT
O=C(C[C@@H]1C=C[C@H](NC(=O)Cc2ccccn2)[C@@H](CO)O1)NCCc1ccccc1	18%	19%	nt	20%	-98*	1%
Cc1ccc(S(=O)(=O)Nc2ccc3nc(C)oc3c2)cc1	-21%	18µM*	-3%	0%	13	10µM*
CCCNC(=O)Nc1nc(C(N)c2ccc(OC)cc2)cs1 (stereo not drawn)	4%	-21%	nt	24%	-6	-22%
COc1ccccc1Nc1ccc(C(=O)NCc2cccs2)cn1	18%	0%	1%	23%	-20	-9%
CCC1CSC(=Nc2ccc(C)cc2)N1C(=O)CN1C(=O)NC2(CCCC2)C1=O (stereo not drawn)	-22%	-13%	8.9µM*	-23%	-1	-2%
CCOC(=O)C1(CC2CC2)CCN(Cc2cc(Cl)c(O)c(OC)c2)CC1	0%	6%	2%	-2%	13	-29%
CN(C)c1ccc(/C=N/NC(=O)CN(c2cccc(Cl)c2)S(C)(=O)=O)cc1Br	?	26µM*	-3%	?	-50*	16µM*
CCOc1ccccc1C(=O)Nc1ccc(S(=O)(=O)Nc2onc(C)c2C)cc1	nt	-1%	nt	nt	nt	7%
C=CCN(C(=O)c1ccc2snnc2c1)c1ccccc1	4%	1%	2%	9%	10	-26%
COc1ccc(-c2cnc3c(NC=O)cc(-c4ccc(F)cc4)cn23)cc1OC	?	0.0058µM*	nt	?	-14	0.013µM*
CCN(CC)c1ccc(C2Nc3ccccc3-c3cc(C)nn32)cc1 (stereo not drawn)	nt	-25%	nt	nt	nt	-24%
CSCCC(C(=O)NCc1ccccc1)n1c(C2CCN(C(C)=O)CC2)nc2ccccc21 (stereo not drawn)	17%	?	nt	13%	-52*	?
N#CCCn1c(=O)c(-c2ccc(F)cc2)nc2cnc(N3CCNCC3)nc21	nt	?	nt	nt	nt	21µM*

Compound activity (PubChem)
